Source: PubChem BioAssay
In the library only some 1.2% were active in any assay of this set; here they are far more common.
AMA1-RON2 inh – inhibitors of Plasmodium falciparum AMA1-RON2 interaction; AlphaScreen AMA1-biotinylated RON2 peptide binding; Potency, µM (series often up to 58.2 µM), most hits filed as inhibitors; actives 0.2% (n = 360,000); also: nearly all actives have a fitted effect of over 45% in size
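AMA1 (3D7) with his tag at 25 nM final met compounds first, then biotinylated RON2 peptide at 25 nM; detection used donor plus acceptor beads, 10 µg/mL apiece, read by AlphaScreen after 30 min at room temperature.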
LmPK inhibitor – blocks Leishmania mexicana pyruvate kinase activity; Q27686; purified LmPK, Kinase-Glo ATP luminescence, 1 h; Potency, µM (top dose mostly 57.5 µM), actives largely listed as inhibitors; actives 0.37% (n = 290,000)
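Pyruvate kinase activity monitored as ATP production (luciferase luminescence). Conditions: 0.1 nM enzyme, 0.5 mM PEP, 0.1 mM ADP, 1 h, RT; normalized against uninhibited and no-enzyme wells.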
NS1 function inh – blocks influenza NS1 protein function; actives 0.4% (n = 270,000); AID 2326; Potency, µM (titrated, usually from 46.1 µM); calls by dose curve; also: actives are rising curves; nearly all actives have a fitted effect of over 50% in size
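Read-out: OD600 growth recovery of NS1-expressing budding yeast. Cells grown overnight at 30C in -URA glucose medium, washed, resuspended and diluted 1:100 in 2% galactose assay medium, pH 6.0. Same strain lacking NS1 served as positive control.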
Giardia FBPA inh – Giardia lamblia aldolase inhibition. A8B2U2. actives 0.71% (n = 290,000). AID 2451. purified Giardia FBPA. Potency, µM (top dose mostly 59.6 µM), most hits filed as inhibitors; also: nearly all actives have a fitted effect of over 55% in size
Target sequence (A8B2U2 whole entry, looked up): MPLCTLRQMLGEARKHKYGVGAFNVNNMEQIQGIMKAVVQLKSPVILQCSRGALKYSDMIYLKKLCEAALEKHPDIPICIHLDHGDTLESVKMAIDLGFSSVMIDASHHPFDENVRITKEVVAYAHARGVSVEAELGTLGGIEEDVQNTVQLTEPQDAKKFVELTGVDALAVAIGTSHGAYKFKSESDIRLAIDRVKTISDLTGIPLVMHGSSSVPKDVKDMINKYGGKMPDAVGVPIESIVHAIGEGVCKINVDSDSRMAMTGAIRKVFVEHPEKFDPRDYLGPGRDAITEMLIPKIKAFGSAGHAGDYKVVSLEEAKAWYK
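Giardia FBPA (40 nM reagent) was preincubated 10 min at RT with compound (up to 57.5 uM final), then substrate plus GAPDH/TPI/NAD/arsenate coupling system with diaphorase/resazurin was added; resorufin fluorescence (525/598 nm) was read after 20 min.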
Tb PYK inh – T. brucei pyruvate kinase inhibition; Potency, µM (top dose mostly 76.8 µM), usual class: inhibitors; actives 0.12% (n = 410,000); TbPYK enzyme, Kinase-Glo Plus ATP luminescence, 45 min; AID 624173; Q57TT1; also: nearly all actives have a fitted effect of over 50% in size
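Quantitative HTS: titrated library compounds versus trypanosomal pyruvate kinase in TEA buffer (pH 7.2) containing KCl, MgCl2, BSA and Tween-20. Reactions were initiated with ADP, 130 uM final. Kinase-Glo Plus luminescence was read after 45 min at RT.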
Numbers stand for hits; [ ] = remark or other dose. Unless noted, calls follow the shape of the dose curve; as a rule, active = well fitted curve in the direction sought with a large enough effect; inconclusive = small, poorly fitted or top-dose-only effect, or another doubt; inactive = no such curve, though single readings can be large; an effect the other way counts as inactive or inconclusive.

How did CCC[C@@H]1C[C@@]1(CCC)C(NC(=O)OCc1ccccc1)c1ccc(-c2ccccc2)cc1 (stereo partly specified) do in these assays?
Giardia FBPA inh: inactive

What do the screens show for `COC(=O)C1C(=O)C(C(=O)/C=C/c2ccco2)C(=O)CC1(C)C` (stereo unspecified)?
Giardia FBPA inh: inactive

What do the screens show for `COc1ccc2c(c1)c(C(=O)N/N=C/c1cccc(Br)c1)c(C)n2C`?
AMA1-RON2 inh: inactive; LmPK inhibitor: inactive; NS1 function inh: inactive; Giardia FBPA inh: 19.9µM; Tb PYK inh: inactive

What do the screens show for `Cc1nn(CCc2n[nH]c(=S)n2C2CCCCC2)c(C)c1Br`?
AMA1-RON2 inh: inactive; LmPK inhibitor: 7.9µM; NS1 function inh: inactive; Giardia FBPA inh: inactive; Tb PYK inh: 13µM

What do the screens show for `FC(F)(F)c1ccc(/C=N/N2CCN(Cc3ccccc3)CC2)cc1`?
AMA1-RON2 inh: 20µM; LmPK inhibitor: inactive; NS1 function inh: inactive; Giardia FBPA inh: inactive; Tb PYK inh: inactive

How did Cc1ccc(CN2CCN(/N=C\c3cccc([N+](=O)[O-])c3)CC2)cc1 do in these assays?
AMA1-RON2 inh: 14.1µM; LmPK inhibitor: inactive; NS1 function inh: inactive; Giardia FBPA inh: inactive; Tb PYK inh: inactive

Results for O=[N+]([O-])c1ccccc1/C=N/N1CCN(Cc2ccccc2)CC1 ?
AMA1-RON2 inh: 28µM; LmPK inhibitor: inactive; NS1 function inh: inactive; Giardia FBPA inh: inactive; Tb PYK inh: inactive

What do the screens show for `Oc1ccc(-c2cn3ccccc3n2)cc1O`?
AMA1-RON2 inh: 22.4µM; LmPK inhibitor: inconclusive; NS1 function inh: inactive; Giardia FBPA inh: inactive; Tb PYK inh: inconclusive

How did COc1ccccc1OCC(=O)Nc1ccccn1 do in these assays?
AMA1-RON2 inh: inactive; LmPK inhibitor: 12.6µM; NS1 function inh: inactive; Giardia FBPA inh: inactive; Tb PYK inh: inconclusive

How did COc1ccc(OC)c(S(=O)(=O)N2CCCCC2C(=O)N2CCN(c3ccccn3)CC2)c1 (stereo unspecified) do in these assays?
AMA1-RON2 inh: inactive; LmPK inhibitor: inactive; NS1 function inh: inactive; Giardia FBPA inh: inactive; Tb PYK inh: inactive

What do the screens show for `COc1cc2c(cc1OC)C(CCN)=NCC2`?
NS1 function inh: inactive

Results for CCCOC(=O)c1ccc(OCC(O)CN2CCN(C(=O)c3ccccc3)CC2)cc1 (stereo unspecified) ?
AMA1-RON2 inh: inactive; LmPK inhibitor: inactive; NS1 function inh: inactive; Giardia FBPA inh: inactive; Tb PYK inh: inactive

Results for O=[N+]([O-])c1cccc(SSc2cccc([N+](=O)[O-])c2)c1 ?
AMA1-RON2 inh: inconclusive; Tb PYK inh: 11.2µM

Results for C/C(Cn1nnc([N+](=O)[O-])n1)=N\NC(=O)c1ccccc1O ?
AMA1-RON2 inh: inactive; LmPK inhibitor: inactive; NS1 function inh: inactive; Giardia FBPA inh: 18µM; Tb PYK inh: inactive

How did CCOC(=O)c1c(C)oc2nc(C)nc(NCCCN3CCN(c4ccccc4OC)CC3)c12 do in these assays?
Tb PYK inh: inactive

What do the screens show for `CN1CCCC2(CCN(C(=O)c3cc(C(F)(F)F)cc(C(F)(F)F)c3)CC2)C1`?
Giardia FBPA inh: inactive; Tb PYK inh: inactive

How did CN(C)c1ccc(CN(CC2CCCO2)C(=O)COc2ccc(Cl)cc2)cc1 (stereo unspecified) do in these assays?
Tb PYK inh: inactive

Results for CC(C)C[C@H](NC(=O)[C@H](CCCCN)NC(=O)CNC(=O)[C@H](CC(C)C)NC(=O)[C@@H](NC(=O)[C@@H]1CSSC[C@H](N)C(=O)N[C@@H](CO)C(=O)N[C@@H](CC(N)=O)C(=O)N[C@@H](CC(C)C)C(=O)N[C@@H](CO)C(=O)N[C@@H]([C@@H](C)O)C(=O)N1)C(C)C)C(=O)N[C@@H](CO)C(=O)N[C@@H](CCC(N)=O)C(=O)N[C@@H](CCC(=O)O)C(=O)N[C@@H](CC(C)C)C(=O)N[C@@H](Cc1cnc[nH]1)C(=O)N[C@@H](CCCCN)C(=O)N[C@@H](CC(C)C)C(=O)N[C@@H](CCC(N)=O)C(=O)N[C@H](C(=O)N[C@@H](Cc1ccc(O)cc1)C(=O)N1CCC[C@H]1C(=O)N[C@@H](CCCNC(=N)N)C(=O)N[C@H](C(=O)N[C@@H](CC(N)=O)C(=O)N[C@H](C(=O)NCC(=O)N[C@@H](CO)C(=O)NCC(=O)N[C@H](C(=O)N1CCC[C@H]1C(N)=O)[C@@H](C)O)[C@@H](C)O)[C@@H](C)O)[C@@H](C)O ?
Giardia FBPA inh: inactive

How did CN(C)c1cc(NC(=O)CNC(C)(C)C)c(O)c2c1C[C@@H]1C[C@H]3[C@H](N(C)C)C(=O)C(C(N)=O)=C(O)[C@@]3(O)C(=O)C1=C2O do in these assays?
Tb PYK inh: inactive

Results for COc1ccc(NC(=S)N(CCC(C)C)C2CCN(C(C)C)CC2)cc1Cl ?
AMA1-RON2 inh: inactive; LmPK inhibitor: inactive; NS1 function inh: inactive; Giardia FBPA inh: inconclusive; Tb PYK inh: inactive

Results for C=CCn1c(-c2c[nH]c3ccccc23)n[nH]c1=S ?
AMA1-RON2 inh: inactive; LmPK inhibitor: 22.4µM; NS1 function inh: inconclusive; Giardia FBPA inh: inactive; Tb PYK inh: inconclusive

What do the screens show for `CCOc1ccc(NCc2nnc(SCc3ccccc3Cl)n2-c2ccccc2)cc1`?
AMA1-RON2 inh: 26.7µM; LmPK inhibitor: inactive; NS1 function inh: inactive; Giardia FBPA inh: inactive; Tb PYK inh: inactive

What do the screens show for `COC(=O)c1c(-c2cccs2)csc1NC(=O)COc1c(C)ccc(C)c1C`?
Tb PYK inh: inactive

Results for Cc1sc2nc(CN(C(=O)NC3CCCCC3)C3CCCC3)[nH]c(=O)c2c1C ?
AMA1-RON2 inh: inactive; LmPK inhibitor: inactive; NS1 function inh: inactive; Giardia FBPA inh: inactive; Tb PYK inh: inactive

How did Clc1ccc(CNc2ccc(N3CCN(Cc4ccccc4)CC3)cc2)cc1 do in these assays?
AMA1-RON2 inh: 7.94µM; LmPK inhibitor: inactive; NS1 function inh: inactive; Giardia FBPA inh: inactive; Tb PYK inh: inactive

What do the screens show for `COc1cccc(C=Nc2ccccc2C#N)c1O`?
AMA1-RON2 inh: inactive; LmPK inhibitor: 14.1µM; NS1 function inh: inactive; Giardia FBPA inh: inactive; Tb PYK inh: inactive

Results for COc1ccc(OC)c(NC(=O)C(C)SCc2nc3sc(C)c(C)c3c(=O)[nH]2)c1 (stereo unspecified) ?
AMA1-RON2 inh: inactive; Tb PYK inh: inactive

What do the screens show for `O=C(/C=C/Nc1ccc(F)cc1)c1ccco1`?
AMA1-RON2 inh: inactive; LmPK inhibitor: 13µM; NS1 function inh: inactive; Giardia FBPA inh: inactive; Tb PYK inh: inactive

Results for CCn1c(Cc2ccccc2)n[nH]c1=S ?
AMA1-RON2 inh: inactive; LmPK inhibitor: inactive; NS1 function inh: inconclusive; Giardia FBPA inh: inactive; Tb PYK inh: inconclusive

What do the screens show for `Cc1snc(SCC(=O)c2ccc([N+](=O)[O-])cc2)c1C#N`?
AMA1-RON2 inh: inactive; LmPK inhibitor: inactive; Giardia FBPA inh: inconclusive; Tb PYK inh: 35µM

Results for OCC[n+]1c2ccccc2nc2ccc(N3CCOCC3)cc21 ?
AMA1-RON2 inh: inconclusive; LmPK inhibitor: 15.8µM; NS1 function inh: inactive; Giardia FBPA inh: inconclusive; Tb PYK inh: inactive

Results for CCN(CC)CC[n+]1ccc2c(C)c3[nH]c4ccc(O)cc4c3c(C)c2c1 ?
NS1 function inh: inactive

What do the screens show for `CCN1CCCc2cc(CN(CCN3CCOCC3)C(=O)Nc3ccc(C)c(C)c3)ccc21`?
AMA1-RON2 inh: 11.2µM; LmPK inhibitor: inactive; NS1 function inh: inactive; Giardia FBPA inh: inactive; Tb PYK inh: inactive

Results for CN(C)c1ccc(Nc2nc(N)c3ccccc3n2)cc1 ?
AMA1-RON2 inh: inconclusive; LmPK inhibitor: inconclusive; NS1 function inh: inactive; Giardia FBPA inh: inconclusive; Tb PYK inh: inconclusive

What do the screens show for `CC(=O)c1c(C)n(-c2ccc(Cl)cc2)c2ccc(OC(=O)COc3ccccc3)cc12`?
Tb PYK inh: inactive

What do the screens show for `COc1cc2c(cc1OC)[C@H](C)N(CC1C(=O)O[C@@H]3C[C@@]4(C)CCC[C@H](C)[C@@]45OC5[C@H]13)CC2` (stereo partly specified)?
Giardia FBPA inh: inactive
